Screening results deposited in PubChem by several laboratories.
SKKanGAS inh = SKKanGAS growth inhibition; inhibition, % at 7.5 µM; S. pyogenes SKKanGAS, kanamycin growth, BacTiter-Glo, 6 h; 300,000 tested, 1.3% active; AID 1662;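 active = mean replicate score, as percent of positive control median, at least 50; inconclusive = mean below 50 but one replicate at or above 50; inactive = mean and every replicate below 50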;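 also: strain carries kanamycin resistance gene driven by streptokinase promoter and grows in 40 µg/ml kanamycin; loss of luminescence reflects streptokinase promoter inhibition or plain growth inhibition; 0% = median of DMSO wells and 100% = positive control at its reference dose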
Platelet DG rel = platelet dense granule release activity; AID 1663; inhibition, %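 (compounds screened at 7.5 µM in platelet-rich plasma)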; human platelet-rich plasma, SFLLRN dense granule ATP release, luminescence; 300,000 tested, 0.22% active;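 active = mean replicate score, as percent of positive control, at or above 50; inconclusive = mean below 50 but at least one replicate at or above 50; inactive = mean and every replicate below 50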
PHOSPHO1 block = blocks human PHOSPHO1 phosphatase activity. Q8TCT1. recombinant PHOSPHO1, absorbance phosphatase assay. inhibition, % at 13.3 µM. 290,000 tested, 1.1% active; in the data active = inhibition above about 60%
WT yeast gro inh = growth inhibition of WT yeast, mitochondrial fusion screen; mitochondrial fusion phenotypic screen, WT strain; inhibition, % at 10 µM; 190,000 tested, 2.1% active; AID 1362; in the data active = inhibition above about 58%; tested in S. cerevisiae
TPT1 inh = inhibitors of Candida albicans tRNA 2'-phosphotransferase TPT1; inhibition, % at 5 µM; 300,000 tested, 0.81% active; recombinant caTPT1, FP RNA substrate dephosphorylation;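 active = inhibition above the mean of all tested compounds plus 3 SD, set per screening campaign, cut at about 24% in these data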;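 also: plate controls were DMSO alone for no effect and ferristatin control at 100 nM for full effect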
Rtt109 Vps75 = blocks Candida albicans Rtt109/Vps75 acetyltransferase activity. Q5AAJ8. purified Rtt109/Vps75, ThioGlo CoA-SH fluorescence, 4 h. inhibition, % at 34.9 µM. 330,000 tested, 0.16% active. AID 540336;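 active = inhibition of at least 50% in every replicate; inconclusive = best replicate reaches 50% inhibition but some replicates fall short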
Target sequence (Q5AAJ8 whole entry, looked up): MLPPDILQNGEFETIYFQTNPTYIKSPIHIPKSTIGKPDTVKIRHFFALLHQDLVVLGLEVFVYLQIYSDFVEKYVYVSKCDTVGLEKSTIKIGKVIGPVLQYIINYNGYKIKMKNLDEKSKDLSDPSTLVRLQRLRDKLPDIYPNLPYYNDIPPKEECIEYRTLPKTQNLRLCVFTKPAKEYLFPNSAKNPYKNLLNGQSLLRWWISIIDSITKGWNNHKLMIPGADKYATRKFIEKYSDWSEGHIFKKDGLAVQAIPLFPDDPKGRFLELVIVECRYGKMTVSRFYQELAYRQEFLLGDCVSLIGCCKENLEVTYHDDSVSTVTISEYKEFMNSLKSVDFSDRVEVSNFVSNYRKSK
Active calls of the source: *. Shown are actives, neighbours in structure and some others; about 3.9% of the full set was active somewhere.

What do the screens show for `Cc1ccc2cccc(NC(=S)NC(=O)c3ccccc3)c2n1`?
SKKanGAS inh: 20; Platelet DG rel: -1; PHOSPHO1 block: -27; WT yeast gro inh: -16; TPT1 inh: -1; Rtt109 Vps75: -9

How did CN(c1ccccc1)S(=O)(=O)c1cc(C(=O)NCCCn2ccnc2)ccc1Cl do in these assays?
Rtt109 Vps75: 2

How did CC1CCc2c(C(=O)Nc3cccc(-c4nn[nH]n4)c3)csc2C1 (centres undefined) do in these assays?
SKKanGAS inh: 56*; Platelet DG rel: 6; PHOSPHO1 block: 28; TPT1 inh: -2; Rtt109 Vps75: 8

Results for Cc1cccc(NC(=O)c2nc[nH]c2C(=O)NCCCCCNC(=O)OC(C)(C)C)c1 ?
Rtt109 Vps75: -5

How did COC(=O)c1ccc2c(c1O)C(=O)c1ccccc1C2=O do in these assays?
SKKanGAS inh: 70*; Platelet DG rel: 4; PHOSPHO1 block: 38; WT yeast gro inh: 66*; TPT1 inh: -43; Rtt109 Vps75: 0

Results for N#Cc1ccccc1OCC(=O)Nc1ccc(S(=O)(=O)N2CCOCC2)cc1 ?
Rtt109 Vps75: 14

Results for COc1ccccc1-c1nc(C#N)c(NCCCn2ccnc2)o1 ?
SKKanGAS inh: -4; Platelet DG rel: -10; PHOSPHO1 block: 51; TPT1 inh: -3; Rtt109 Vps75: -6

What do the screens show for `CCC(=O)OCC(=O)[C@@]1(OC(=O)CC)[C@@H](C)C[C@H]2[C@@H]3CCC4=CC(=O)C=C[C@]4(C)[C@@]3(Cl)[C@@H](O)C[C@@]21C`?
TPT1 inh: 0; Rtt109 Vps75: 10

What do the screens show for `O=[N+]([O-])c1ccc(Sc2n[nH]c(-c3ccccc3)n2)nc1`?
SKKanGAS inh: -6; Platelet DG rel: -1; PHOSPHO1 block: 84*; WT yeast gro inh: -9; TPT1 inh: -7; Rtt109 Vps75: -8

What do the screens show for `COc1ccc(-c2nc3n(c(=O)c2C#N)CCS3)cc1`?
SKKanGAS inh: 8; Platelet DG rel: 1; PHOSPHO1 block: 18; WT yeast gro inh: -1; TPT1 inh: 3; Rtt109 Vps75: 0

What do the screens show for `N/C(=N\OC(=O)c1ccc(Cl)cc1)c1ccccn1`?
SKKanGAS inh: 6; Platelet DG rel: 52*; PHOSPHO1 block: 2; WT yeast gro inh: -16; TPT1 inh: -2; Rtt109 Vps75: -14

What do the screens show for `Cn1cccc1/C=C1\Cc2ccccc2C1=O`?
SKKanGAS inh: 2; Platelet DG rel: 36; PHOSPHO1 block: 21; WT yeast gro inh: 23; TPT1 inh: 23; Rtt109 Vps75: -16

What do the screens show for `N/C(Cc1ccc([N+](=O)[O-])cc1)=N\OC(=O)c1ccc2ccccc2c1`?
SKKanGAS inh: -11; Platelet DG rel: 6; PHOSPHO1 block: 12; WT yeast gro inh: 81*; TPT1 inh: 0; Rtt109 Vps75: 5

Results for CCOC(=O)N1CCN(C(=O)c2ccc3c(c2)N(C)C(=O)/C(=C\c2ccc(OCC)c(OC)c2)S3)CC1 ?
SKKanGAS inh: 108*; Platelet DG rel: -3; PHOSPHO1 block: 58; TPT1 inh: 1; Rtt109 Vps75: 12

Results for COc1ccc(NC(=S)Nc2cccc3cnccc23)cc1 ?
SKKanGAS inh: 2; Platelet DG rel: 12; PHOSPHO1 block: 26; WT yeast gro inh: 0; TPT1 inh: 2; Rtt109 Vps75: 11

Results for Cc1nn(CC(=O)Nc2cccc(Cl)c2)c(=O)c2cc(-c3ccccc3)nn12 ?
SKKanGAS inh: -9; Platelet DG rel: 4; PHOSPHO1 block: 65*; TPT1 inh: -2; Rtt109 Vps75: 1

Results for COc1cc(NC(=S)N2CCN(C/C=C/c3ccccc3)CC2)cc(OC)c1 ?
SKKanGAS inh: -15; Platelet DG rel: 57*; PHOSPHO1 block: -6; WT yeast gro inh: 14; TPT1 inh: 1; Rtt109 Vps75: 4

Results for OCCN1CCN(C(c2cccs2)c2ccc3cccnc3c2O)CC1 (centres undefined) ?
PHOSPHO1 block: 105*; WT yeast gro inh: 1

Results for CCOC(=O)CN1NC2(CCC(C(C)(C)C)CC2)NC1=S (centres undefined) ?
SKKanGAS inh: 3; Platelet DG rel: 12; PHOSPHO1 block: 56; WT yeast gro inh: 16; TPT1 inh: 2; Rtt109 Vps75: 14
